According to PubChem BioAssay AID1159580 (chemical genetic matrix, 2015):
The campaign covered roughly 5,500 compounds. About 2,000 (36%) were called active. Roughly 18% stayed inconclusive and do not appear here. Rule as the data show it: active = normalized growth mostly below about 0.91 (no sharp cut-off); inconclusive = no clear call, values can overlap the other calls; inactive = mostly above about 0.92. Some of the results follow.

Assay: chemical genetic growth profiling, strain panel (AID 1159580);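 also: tested at 20 µM; growth read once vehicle control cultures reached saturation at 30 °C; 1 = growth at the plate median or of vehicle wells; lower values mean less growth of the strain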
Conditions: S. cerevisiae deletion strains, growth OD
[1] = locus YAL040C, strain CLN3, active compounds read low
[2] = locus YCL061C, strain MRC1 (second series), active compounds read low
[3] = locus YDR150W, strain NUM1, active compounds read low
[4] = locus YDR363W, strain ESC2, active compounds read low
[5] = locus YER002W, strain NOP16, active compounds read low
[6] = locus YGR078C, strain PAC10, active compounds read low
[7] = locus YJR075W, strain HOC1, active compounds read low
[8] = locus YMR263W, strain SAP30, active compounds read low
[9] = locus YMR307W, strain GAS1, active compounds read low
[10] = locus YNL128W, strain TEP1, active compounds read low
[11] = locus YNL153C, strain GIM3, active compounds read low
[12] = locus YNL175C, strain NOP13, active compounds read low
[13] = locus YNL197C, strain WHI3, active compounds read low
[14] = locus YNL224C, strain SQS1, active compounds read low
[15] = locus YNL322C, strain KRE1, active compounds read low
[16] = locus YOR083W, strain WHI5 (second series), active compounds read low
[17] = locus YPL241C, strain CIN2, active compounds read low
[18] = locus YPL055C, strain LGE1, active compounds read low
[19] = locus YDL101C, strain DUN1, active compounds read low
[20] = locus YHR030C, strain SLT2, active compounds read low

Measured: normalized growth

CCCN1CCCC2Cc3[nH]ncc3CC21 (configuration not stated)
inactive: [1] 0.972 | [2] 1 | [3] 0.995 | [4] 1.02 | [5] 0.992 | [6] 0.997 | locus YGR229C, strain SMI1, active compounds read low 0.989 | [7] 1 | [8] 0.997 | [9] 0.992 | [10] 0.989 | [11] 1.1 | [12] 0.994 | [13] 0.992 | [14] 0.98 | [15] 1.02 | [16] 0.986 | [17] 1

CC(C)NP(=O)(NC(C)C)OP(=O)(NC(C)C)NC(C)C
inactive: [1] 0.983 | [2] 1 | [4] 0.998 | [5] 0.995 | [6] 0.991 | [7] 1.01 | [8] 0.991 | [9] 0.995 | [10] 0.99 | [12] 0.991 | [13] 0.995 | [14] 0.991 | [15] 1.01 | [16] 0.991 | [18] 1.01

Cc1csc2c(N3CCN(C(=S)Nc4ccc(C(F)(F)F)cc4)CC3)ncnc12
active: locus YLR113W, strain HOG1, active compounds read low 0.826
inactive: locus YAR019C, strain CDC15, active compounds read low 0.985 | locus YBL105C, strain PKC1, active compounds read low 0.989 | locus YBR135W, strain CKS1, active compounds read low 0.981 | locus YBR136W, strain MEC1, active compounds read low 0.982 | locus YBR160W, strain CDC28, active compounds read low 0.979 | locus YDL017W, strain CDC7, active compounds read low 0.992 | locus YDL028C, strain MPS1, active compounds read low 0.981 | [19] 0.988 | locus YDL108W, strain KIN28, active compounds read low 0.99 | locus YDL132W, strain cdc53, active compounds read low 0.998 | locus YDL214C, strain PRR2, active compounds read low 0.956 | locus YDR052C, strain DBF4, active compounds read low 0.999 | locus YDR054C, strain cdc34, active compounds read low 0.997 | locus YDR226W, strain ADK1, active compounds read low 0.997 | locus YDR477W, strain SNF1, active compounds read low 0.983 | locus YER123W, strain YCK3, active compounds read low 0.937 | locus YER133W, strain GLC7, active compounds read low 0.974 | locus YFL009W, strain cdc4, active compounds read low 0.992 | locus YFL029C, strain CAK1, active compounds read low 0.991 | locus YFR003C, strain YPI1, active compounds read low 0.992 | locus YFR019W, strain FAB1, active compounds read low 0.965 | locus YFR028C, strain CDC14, active compounds read low 0.978 | locus YGR040W, strain KSS1, active compounds read low 0.959 | locus YGR052W, strain FMP48, active compounds read low 1.02 | locus YGR092W, strain DBF2, active compounds read low 0.972 | [20] 0.979 | locus YHR079C, strain IRE1, active compounds read low 0.991 | locus YHR082C, strain KSP1, active compounds read low 1.04 | locus YHR205W, strain SCH9, active compounds read low 0.919 | locus YIL147C, strain SLN1, active compounds read low 0.992 | locus YJL095W, strain BCK1, active compounds read low 0.982 | locus YJL128C, strain PBS2, active compounds read low 0.96 | locus YJL157C, strain FAR1, active compounds read low 0.944 | locus YJR016C, strain ILV3, active compounds read low 0.993 | locus YJR066W, strain TOR1 (second series), active compounds read low 0.928 | locus YJR066W, strain TOR1, active compounds read low 1.06 | locus YKL048C, strain ELM1, active compounds read low 0.965 | locus YKL067W, strain YNK1, active compounds read low 0.963 | locus YKL101W, strain HSL1, active compounds read low 0.944 | locus YKL193C, strain SDS22, active compounds read low 0.986 | locus YKL203C, strain TOR2, active compounds read low 1.03 | locus YLR133W, strain CKI1, active compounds read low 0.959 | locus YLR403W, strain SFP1, active compounds read low 0.956 | locus YML070W, strain DAK1, active compounds read low 0.924 | locus YMR001C, strain CDC5, active compounds read low 1 | locus YMR205C, strain PFK2 (second series), active compounds read low 0.949 | locus YMR277W, strain FCP1, active compounds read low 0.987 | locus YNL006W, strain LST8, active compounds read low 0.988 | locus YNL020C, strain ARK1, active compounds read low 0.956 | locus YNL161W, strain CBK1, active compounds read low 0.98 | locus YNL183C, strain NPR1, active compounds read low 0.996 | locus YNL207W, strain RIO2, active compounds read low 0.978 | locus YNL222W, strain SSU72, active compounds read low 0.991 | locus YNL307C, strain MCK1 (second series), active compounds read low 0.937 | locus YOL078W, strain AVO1, active compounds read low 0.992 | locus YOL136C, strain PFK27, active compounds read low 0.922 | locus YOR061W, strain CKA2, active compounds read low 0.964 | locus YOR119C, strain RIO1, active compounds read low 1.03 | locus YOR231W, strain MKK1, active compounds read low 0.928 | locus YOR329C, strain SCD5, active compounds read low 0.986 | locus YPL031C, strain PHO85, active compounds read low 0.986 | locus YPL153C, strain RAD53, active compounds read low 0.979 | locus YPL204W, strain HRR25, active compounds read low 0.941 | locus YPL209C, strain IPL1, active compounds read low 0.984 | locus YPL256C, strain CLN2, active compounds read low 0.942 | locus YPR025C, strain CCL1, active compounds read low 0.982 | locus YPR106W, strain ISR1, active compounds read low 0.975 | locus YPR111W, strain DBF20, active compounds read low 0.977 | strain NNK1, active compounds read low 0.967 | strain TSCII, active compounds read low 0.992

Cc1onc(-c2c(Cl)cccc2Cl)c1C(=O)N1CCN(c2ncnc3scc(-c4ccccc4)c23)CC1
inactive: locus YAL013W, strain DEP1, active compounds read low 0.97 | locus YBR229C, strain ROT2, active compounds read low 1 | locus YCL061C, strain MRC1, active compounds read low 0.994 | [19] 0.979 | locus YDL134C, strain PPH21, active compounds read low 1 | [3] 0.94 | locus YEL061C, strain CIN8, active compounds read low 1.02 | [6] 1 | [20] 0.942 | locus YHR087W, strain rtc3, active compounds read low 1.01 | locus YJR043C, strain POL32, active compounds read low 0.977 | [7] 0.997 | locus YKL190W, strain CNB1, active compounds read low 1.01 | locus YLR039C, strain RIC1, active compounds read low 0.937 | locus YLR058C, strain SHM2 (second series), active compounds read low 1.01 | locus YLR085C, strain ARP6, active compounds read low 1.01 | locus YLR262C, strain YPT6, active compounds read low 0.962 | locus YML094W, strain GIM5, active compounds read low 1.01 | locus YMR219W, strain ESC1, active compounds read low 1.01 | [8] 0.967 | [10] 1.01 | [11] 0.999 | locus YNL298W, strain CLA4 (second series), active compounds read low 1.02 | [15] 1.01 | locus YNR030W, strain Alg12, active compounds read low 1.01 | [18] 1.02 | [17] 1.01 | locus YPR135W, strain CTF4, active compounds read low 0.923
